Measured values published in PubChem BioAssay (NCATS).
Inconclusive results are not listed. Entries that show only a call come without a potency. Calls of active or inactive are those of the source. Calls follow the shape of the dose curve; as a rule, active = well fitted inhibition curve with a large enough effect; inconclusive = small, poorly fitted or top-dose-only effect; inactive = flat fitted curve, though single readings scatter.

These molecules were tested against Calcium and integrin-binding protein 1 (Homo sapiens) (UniProt Q99828) (assay: Primary qHTS for Identification of Calcium Integrin Binding Protein 1 (CIB1) Competitor (AID 1508620;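 also: GST tagged CIB1 binding a fluorescein labelled alphaIIb integrin peptide tracer; top concentration of the series differs between compounds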)). Details: CIB1-GST / FITC-alphaIIb peptide fluorescence polarization; series mostly up to 114 µM.
Sequence of Calcium and integrin-binding protein 1 (Homo sapiens) (Q99828 whole entry, looked up): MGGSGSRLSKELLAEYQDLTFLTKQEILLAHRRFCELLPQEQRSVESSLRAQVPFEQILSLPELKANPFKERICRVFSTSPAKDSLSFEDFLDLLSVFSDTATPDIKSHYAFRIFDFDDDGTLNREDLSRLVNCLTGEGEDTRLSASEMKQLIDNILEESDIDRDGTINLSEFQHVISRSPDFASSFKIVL
Method in brief: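 CIB1-GST (1 uM final) and compound incubated 15 min at room temperature before adding FITC-alphaIIb peptide tracer (100 nM final). Competition for binding read by fluorescence polarization (ex 480, em 540) after another 15 min at room temperature.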

SMILES	Potency
Cn1nnnc1Sc1ncnc2scc(-c3cccc(S(C)(=O)=O)c3)c12	inactive
Cc1cc(C)nc(NC(=S)N2CCN(c3cnccn3)CC2)c1	inactive
CN1C(=O)NC(c2ccccc2Cl)C2=C1CCCC2=O (stereo not given)	inactive
O=C(Nc1ccc(Cl)c(Cl)c1)Nc1nnc(-c2cccnc2)s1	inactive
O=[S+]([O-])(Nc1ccccc1)c1ccc(NCc2ccc(Cl)cc2O)cc1	inactive
O=C(NCc1ccccc1)Nc1nnc(-c2ccncc2)s1	inactive
CCOC(=O)c1nn(-c2ccccc2)c(=O)c2c(N)scc12	inactive
Nc1ccc(-c2ccc(NC(=O)c3cccs3)cn2)cc1	inactive
O=C1NC2=C(C(=O)CCC2)C(c2ccccc2Cl)N1 (stereo not given)	inactive
Cc1csc(CNc2ncnc3ccc(-c4ccc5c(c4)OCO5)cc23)c1	inactive
CC(=O)Nc1sc2c(c1-c1ccccc1F)CCNC2	inactive
O=C(O)c1ccc2c(c1)C(=O)N([C@H](Cc1ccc(F)cc1)C(=O)O)C2=O	inactive
CC(=O)NC(c1cc(Cl)c2ccccc2c1O)C1CC1 (stereo not given)	inactive
O=C1CCCC2=C1C(c1ccccc1Cl)N=C(c1ccccn1)N2 (stereo not given)	inactive
O=C(OCC#CCSc1nnc(-c2ccc3ccccc3c2)o1)c1cccs1	inactive
CC(C)(C)OC(=O)N1CCN(c2cnc(NCc3ccc(-c4ccc(C#N)cc4)o3)nc2)CC1	inactive
Cc1cccc(CNc2ncnc3ccc(-c4ccc5c(ccn5C)c4)cc23)c1	inactive
CSc1ccccc1-c1ncc(C)c(NCc2ccc(-c3cccnc3)cc2)n1	inactive
Cc1cc(C)nc(NC(=S)N2CCN(c3ccc(N4CCCC4)nn3)CC2)c1	inactive
N=c1c2c(ccn1CCc1ccccc1)Oc1ccc3ccccc3c1C2c1ccccc1 (stereo not given)	inactive

SMILES	Potency
Cc1csc(CNc2ncnc3cc(-c4ccc5c(c4)OCO5)ccc23)n1	inactive
COc1cc(O)c(C(CC(=O)N2CCCC(C(=O)N3CCCCC3)C2)c2ccc3c(c2)OCO3)c(OC)c1 (stereo not given)	inactive
CC(C)(C)c1ccc(Nc2nc(C#N)nc(NC3CCCC3)n2)cc1	inactive
Cc1ccc(NS(=O)(=O)c2ccc(-c3ccccc3)cc2)cc1C	inactive
Cc1nnc(-c2cnn(C)c2N)n1CCc1ccccc1	inactive
CC(=O)c1cccc(NC(=O)Nc2nnc(-c3ccncc3)s2)c1	inactive
S=C(Nc1cc(Cl)ccn1)N1CCN(c2ccc(Cl)c(Cl)c2)CC1	inactive
CC(C)(C)OC(=O)CC(=O)NNC(=O)c1cc2ccccc2[nH]1	inactive
CCOC(=O)C1CCN(C(=O)C(C)(C)NC(=O)Nc2cccc(C(=O)OC)c2)CC1	inactive
COc1ccccc1C1=Nn2c(COc3ccccc3)nnc2SC1	inactive
N#Cc1c(-c2ccc(OCCOCCOCCN)cc2)no[n+]1[O-]	inactive
COc1ccc(C2Nc3ccccc3C(=O)N2Cc2ccccc2)cc1COc1ccccc1OC (stereo not given)	inactive
O=C1c2ccccc2C(=O)N1c1cccc2ccncc12	inactive
O=C(Cc1ccccc1)Nc1sc2c(c1C(=O)Nc1cccc(Cl)c1)CCCC2	inactive
Cc1ccc(OCCn2c(CCNC(=O)CCc3ccccc3Br)nc3ccccc32)cc1	inactive
Cc1cc(N[S+](=O)([O-])c2ccc(NC(=O)Cc3ccc4nccnc4c3)cc2)no1	inactive
O=C(/C=C/c1ccc([N+](=O)[O-])o1)Nc1cccc([S+](=O)([O-])Nc2ccccc2F)c1	inactive
Cc1ccc(NS(=O)(=O)c2cc3c(cc2/C=C/c2ccccc2)NC(=O)CO3)cc1C	inactive
CCOC(=O)C1CCN(C(=O)C(C)(C)NC(=O)Nc2ccc3sccc3c2)CC1	inactive
O=C(CNC(=O)c1ccccc1)N[C@@H](C(=O)Nc1cc(C(F)(F)F)ccc1Cl)c1ccccc1	inactive
